Measured values: PubChem BioAssay (EPA / NIEHS)
Where “and” joins values, the source holds several entries; their conditions need not be identical. Identical values can stand only once. Records with an inconclusive call do not appear. Some compounds were tested as several samples or in several runs, with calls that do not always agree. Calls of active or inactive are those of the source. The calls were made as follows, unless noted: active = hit-call score of the fitted dose curve at least 0.9, where 1 is the maximum; inconclusive = response in the unintended direction; inactive = score below 0.9.

How the values were obtained:
[1] = biological target: rat Serotonin Transporter (SERT), Slc6a4 (gene 25553) (UniProt P31652); test: NVS_TR_rSERT: NovaScreen (NVS) Transporter Assay for rat Serotonin Transporter (SERT) (AID 2283375)
Procedure, shortened: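 Radioligand displacement, filter scintillation readout; rat forebrain membrane prep, 1 h post-dose. Single-conc 25 uM duplicate screen, then concentration-response on actives. Loss of signal vs DMSO baseline.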

[2] = biological target: mouse Estrogen Receptor alpha (Era), Esr1 (gene 13982) (UniProt P19785); test: NVS_NR_mERa: NovaScreen (NVS) Nuclear Receptor Binding Assay for mouse Estrogen Receptor alpha (Era) (AID 2283378);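 also: hit means loss of bound radioligand signal relative to DMSO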
Chain of mouse Estrogen Receptor alpha (Era), Esr1 (gene 13982) (P19785 whole entry, looked up): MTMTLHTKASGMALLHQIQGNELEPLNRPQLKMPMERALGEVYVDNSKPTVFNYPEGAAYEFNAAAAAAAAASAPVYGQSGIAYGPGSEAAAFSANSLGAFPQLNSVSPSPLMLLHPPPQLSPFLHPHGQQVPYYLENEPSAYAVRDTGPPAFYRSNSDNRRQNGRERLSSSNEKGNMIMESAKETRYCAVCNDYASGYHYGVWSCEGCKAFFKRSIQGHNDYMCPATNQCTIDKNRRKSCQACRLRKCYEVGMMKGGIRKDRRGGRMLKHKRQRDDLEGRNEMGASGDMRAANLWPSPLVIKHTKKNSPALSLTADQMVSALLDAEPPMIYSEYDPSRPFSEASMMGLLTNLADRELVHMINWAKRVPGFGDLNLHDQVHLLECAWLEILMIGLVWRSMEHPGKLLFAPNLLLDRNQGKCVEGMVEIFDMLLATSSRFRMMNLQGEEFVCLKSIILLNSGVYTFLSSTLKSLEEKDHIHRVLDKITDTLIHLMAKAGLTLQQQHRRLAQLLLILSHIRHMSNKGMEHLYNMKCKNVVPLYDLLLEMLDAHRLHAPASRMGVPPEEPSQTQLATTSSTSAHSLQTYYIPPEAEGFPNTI
Procedure, shortened: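 Filter scintillation counts of bound radioligand, measured 18 h post-dose, gave the readout; decreased signal relative to DMSO controls indicated displacement from mouse Era. Primary screen ran in duplicate at 25 uM; active chemicals were retested across concentrations.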

[3] = biological target: Estrogen receptor beta (Homo sapiens) (UniProt Q92731); test: OT_ER_ERbERb_1440: Odyssey Thera (OT) 24-hour HEK293T Protein-Complementation Assay for Estrogen Receptor-beta/-beta Homodimer (AID 2283380);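 also: scored as signal increase over DMSO baseline for both agonists and antagonists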
Chain of Estrogen receptor beta (Homo sapiens) (Q92731 whole entry, looked up, the tested form may be a part): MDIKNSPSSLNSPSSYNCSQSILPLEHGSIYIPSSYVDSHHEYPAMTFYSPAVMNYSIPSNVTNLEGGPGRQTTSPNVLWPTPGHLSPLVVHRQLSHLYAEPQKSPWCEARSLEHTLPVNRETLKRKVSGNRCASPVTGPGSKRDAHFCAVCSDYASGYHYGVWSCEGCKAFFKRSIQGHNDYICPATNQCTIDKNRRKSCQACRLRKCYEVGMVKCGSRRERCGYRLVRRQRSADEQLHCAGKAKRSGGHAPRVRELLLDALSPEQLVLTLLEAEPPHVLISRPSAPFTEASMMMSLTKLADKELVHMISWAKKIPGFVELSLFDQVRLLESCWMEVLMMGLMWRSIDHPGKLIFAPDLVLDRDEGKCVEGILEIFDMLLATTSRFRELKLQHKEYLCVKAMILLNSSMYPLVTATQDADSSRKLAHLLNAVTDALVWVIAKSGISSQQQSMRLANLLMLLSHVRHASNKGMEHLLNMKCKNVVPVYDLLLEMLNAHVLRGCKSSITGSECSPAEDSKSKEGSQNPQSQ
Procedure, shortened: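 HEK293T cells stably expressing ER beta LBD (aa 310-547) homodimer fragment-complementation reporter, dosed 24 h. Cells formaldehyde-fixed, Draq5-stained; gain in nuclear (agonist) or nuclear plus cytoplasmic (antagonist) fluorescence versus DMSO read by laser scanning cytometry.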

[4] = biological target: Estrogen receptor (Homo sapiens) (UniProt P03372); test: OT_ERa_GFPERaERE_0480: Odyssey Thera (OT) 8-hour HeLa Transcription Induction Assay for Estrogen Receptor (AID 2283381; active = hit-call score of the fitted dose curve at least 0.9, where 1 is the maximum; inactive = score below 0.9)
Chain of Estrogen receptor (Homo sapiens) (P03372 whole entry, looked up): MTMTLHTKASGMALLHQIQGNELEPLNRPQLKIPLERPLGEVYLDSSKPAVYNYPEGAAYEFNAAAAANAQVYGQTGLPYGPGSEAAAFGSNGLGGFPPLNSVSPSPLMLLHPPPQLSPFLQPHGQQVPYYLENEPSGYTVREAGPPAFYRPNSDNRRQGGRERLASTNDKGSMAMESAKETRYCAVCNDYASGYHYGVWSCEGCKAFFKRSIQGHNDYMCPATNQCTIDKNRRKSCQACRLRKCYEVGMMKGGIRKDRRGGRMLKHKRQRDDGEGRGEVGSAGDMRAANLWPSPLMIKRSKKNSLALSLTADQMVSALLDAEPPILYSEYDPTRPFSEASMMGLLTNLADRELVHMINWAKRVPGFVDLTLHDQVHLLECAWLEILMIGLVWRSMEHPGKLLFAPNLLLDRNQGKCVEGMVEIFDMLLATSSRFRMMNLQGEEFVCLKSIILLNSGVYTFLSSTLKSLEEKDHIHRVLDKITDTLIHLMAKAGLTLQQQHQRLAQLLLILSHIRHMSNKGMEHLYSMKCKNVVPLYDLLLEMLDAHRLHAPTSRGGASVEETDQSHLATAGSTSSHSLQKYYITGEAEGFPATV
Procedure, shortened: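 Fluorescent reporter signal, imaged by microscopy and scored with image-analysis algorithms, was taken 8 h after chemical dosing of HeLa cells; activity was fitted upward relative to DMSO.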

[5] = biological target: Estrogen receptor (Homo sapiens) (UniProt P03372); test: OT_ERa_GFPERaERE_0120: Odyssey Thera (OT) 2-hour HeLa Transcription Induction Assay for Estrogen Receptor (AID 2283382)
Procedure, shortened: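 HeLa, 384-well, 2 h chemical exposure; GFP reporter induction (ERE), fluorescence microscopy; high content image analysis; positive fitting direction vs DMSO.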

[6] = biological target: Bile acid receptor (Homo sapiens) (UniProt Q96RI1); test: OT_FXR_FXRSRC1_0480: Odyssey Thera (OT) 8-hour HEK293T Protein-Complementation Assay for Farnesoid X receptor/SRC-1 Co-activator (AID 2283383)
Chain of Bile acid receptor (Homo sapiens) (Q96RI1 whole entry, looked up, the tested form may be a part): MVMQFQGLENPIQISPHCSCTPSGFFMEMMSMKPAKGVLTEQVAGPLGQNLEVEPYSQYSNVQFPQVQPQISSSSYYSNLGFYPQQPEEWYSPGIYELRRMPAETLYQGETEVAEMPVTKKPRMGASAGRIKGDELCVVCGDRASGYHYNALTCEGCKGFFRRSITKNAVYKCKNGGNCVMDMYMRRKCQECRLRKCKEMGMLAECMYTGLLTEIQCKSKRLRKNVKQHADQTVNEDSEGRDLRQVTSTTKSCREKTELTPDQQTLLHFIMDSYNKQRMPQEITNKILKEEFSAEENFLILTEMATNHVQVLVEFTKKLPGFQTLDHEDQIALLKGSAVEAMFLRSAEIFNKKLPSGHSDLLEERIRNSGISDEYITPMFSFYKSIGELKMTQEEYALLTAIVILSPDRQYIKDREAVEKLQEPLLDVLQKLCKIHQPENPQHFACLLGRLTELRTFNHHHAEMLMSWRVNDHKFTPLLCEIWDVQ
Procedure, shortened: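 Human kidney HEK293T cells carried FXR/SRC-1 fragment-complementation constructs. Compounds were added and incubated 8 h. Reporter reassembly upon receptor–co-activator interaction was then quantified by fluorescence, with curves fitted in the positive direction relative to DMSO.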

[7] = biological target: Bile acid receptor (Homo sapiens) (UniProt Q96RI1); test: OT_FXR_FXRSRC1_1440: Odyssey Thera (OT) 24-hour HEK293T Protein-Complementation Assay for Farnesoid X receptor/SRC-1 Co-activator (AID 2283384)
Procedure, shortened: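 Compounds are applied to human kidney HEK293T cells expressing bait and prey fused to reporter protein fragments; after 24 h, reconstituted reporter fluorescence is measured. Activity is fitted as signal gain over DMSO.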

[8] = biological target: Retinoic acid receptor RXR-alpha (Homo sapiens) (UniProt P19793); test: OT_NURR1_NURR1RXRa_0480: Odyssey Thera (OT) 8-hour HEK293T Protein Complementation Assay for Nurr1/retinoid X receptor (RXR) (AID 2283385)
Chain of Retinoic acid receptor RXR-alpha (Homo sapiens) (P19793 whole entry, looked up, the tested form may be a part): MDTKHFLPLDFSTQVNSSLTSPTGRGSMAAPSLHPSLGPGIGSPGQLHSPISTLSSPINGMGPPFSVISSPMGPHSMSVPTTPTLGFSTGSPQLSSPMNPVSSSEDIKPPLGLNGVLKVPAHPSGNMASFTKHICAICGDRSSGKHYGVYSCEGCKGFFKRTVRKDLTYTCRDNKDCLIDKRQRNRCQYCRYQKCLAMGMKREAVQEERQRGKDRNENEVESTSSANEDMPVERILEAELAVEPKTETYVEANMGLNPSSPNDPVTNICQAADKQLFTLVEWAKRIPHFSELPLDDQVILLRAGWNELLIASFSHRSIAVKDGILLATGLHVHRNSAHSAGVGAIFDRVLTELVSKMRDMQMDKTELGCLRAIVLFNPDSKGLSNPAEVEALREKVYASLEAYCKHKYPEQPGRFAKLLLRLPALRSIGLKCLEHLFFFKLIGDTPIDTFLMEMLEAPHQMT
Procedure, shortened: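 8 h compound exposure, HEK293T; Nurr1/RXRα fragment complementation; fluorescence intensity; positive fitting direction vs DMSO baseline.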

[9] = biological target: Retinoic acid receptor RXR-alpha (Homo sapiens) (UniProt P19793); test: OT_NURR1_NURR1RXRa_1440: Odyssey Thera (OT) 24-hour HEK293T Protein Complementation Assay for Nurr1/retinoid X receptor (RXR) (AID 2283386)
Procedure, shortened: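 Interaction of Nurr1 with RXRα brings fused reporter fragments together in human HEK293T cells, restoring a functional reporter. Fluorescence intensity is measured 24 h after chemical treatment, and values are analysed in the positive direction against DMSO.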

[10] = CEETOX_H295R_11DCORT: CeeTox H295R High-throughput Steroidogenesis Assay for 11-Deoxycortisol (11DCORT) (AID 2283432; active = hit-call score of the fitted dose curve at least 0.9, where 1 is the maximum; inactive = score below 0.9;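 as to AC50: 11-deoxycortisol secreted into the medium measured by LC-MS/MS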); details: actives raise or lower the signal
Procedure, shortened: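 Adrenal carcinoma line H295R, run per OECD 456 with minor changes, was forskolin-stimulated (10 uM, 48 h) before a 48 h chemical exposure at 0.1% DMSO. Secreted 11-deoxycortisol was quantified by HPLC-MS/MS.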

[11] = CEETOX_H295R_OHPREG: CeeTox H295R High-throughput Steroidogenesis Assay for OH-Pregnenolone (OHPREG) (AID 2283434; active = hit-call score of the fitted dose curve at least 0.9, where 1 is the maximum; inactive = score below 0.9); details: actives raise or lower the signal
Procedure, shortened: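 H295R cells pre-stimulated 48 h with 10 uM forskolin, then exposed 48 h to chemical in 0.1% DMSO. 17alpha-hydroxypregnenolone in medium quantified by MTBE extraction and HPLC-MS/MS; bidirectional fit versus DMSO, viability checked by MTT.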

[12] = CEETOX_H295R_OHPROG: CeeTox H295R High-throughput Steroidogenesis Assay for OH-Progesterone (OHPROG) (AID 2283435; active = hit-call score of the fitted dose curve at least 0.9, where 1 is the maximum; inactive = score below 0.9;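 as to AC50: human adrenal H295R cells primed 48 h with 10 µM forskolin; 17alpha-hydroxyprogesterone secreted into medium measured by HPLC-MS/MS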); details: actives raise or lower the signal
Procedure, shortened: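 H295R, 10 uM forskolin prestim 48 h; cmpd in 0.1% DMSO 48 h; medium MTBE-extracted, HPLC-MS/MS for OH-progesterone; 7-pt std curve; bidirectional fit vs DMSO; MTT viability, chemicals diluted until viability >/=70%.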

[13] = CEETOX_H295R_CORTIC: CeeTox H295R High-throughput Steroidogenesis Assay for Corticosterone (CORTIC) (AID 2283437; active = hit-call score of the fitted dose curve at least 0.9, where 1 is the maximum; inactive = score below 0.9;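 also: corticosterone secreted into medium quantified by mass spectrometry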); details: actives raise or lower the signal
Procedure, shortened: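 H295R adrenal cells prestimulated 48 hours with 10 uM forskolin, then exposed 48 hours to chemical in 0.1% DMSO. Corticosterone in medium measured by HPLC-MS/MS after MTBE extraction; MTT viability in the same wells; bidirectional fit versus DMSO.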

[14] = biological target: Agonist Androgen Response Element (ARE), AR (gene 367) (UniProt P10275); test: OT_AR_ARELUC_AG_1440: Odyssey Thera (OT) 24-hour CHO-K1 Luciferase Assay for Agonist Androgen Response Element (ARE) (AID 2283379)
Chain of Agonist Androgen Response Element (ARE), AR (gene 367) (P10275 whole entry, looked up): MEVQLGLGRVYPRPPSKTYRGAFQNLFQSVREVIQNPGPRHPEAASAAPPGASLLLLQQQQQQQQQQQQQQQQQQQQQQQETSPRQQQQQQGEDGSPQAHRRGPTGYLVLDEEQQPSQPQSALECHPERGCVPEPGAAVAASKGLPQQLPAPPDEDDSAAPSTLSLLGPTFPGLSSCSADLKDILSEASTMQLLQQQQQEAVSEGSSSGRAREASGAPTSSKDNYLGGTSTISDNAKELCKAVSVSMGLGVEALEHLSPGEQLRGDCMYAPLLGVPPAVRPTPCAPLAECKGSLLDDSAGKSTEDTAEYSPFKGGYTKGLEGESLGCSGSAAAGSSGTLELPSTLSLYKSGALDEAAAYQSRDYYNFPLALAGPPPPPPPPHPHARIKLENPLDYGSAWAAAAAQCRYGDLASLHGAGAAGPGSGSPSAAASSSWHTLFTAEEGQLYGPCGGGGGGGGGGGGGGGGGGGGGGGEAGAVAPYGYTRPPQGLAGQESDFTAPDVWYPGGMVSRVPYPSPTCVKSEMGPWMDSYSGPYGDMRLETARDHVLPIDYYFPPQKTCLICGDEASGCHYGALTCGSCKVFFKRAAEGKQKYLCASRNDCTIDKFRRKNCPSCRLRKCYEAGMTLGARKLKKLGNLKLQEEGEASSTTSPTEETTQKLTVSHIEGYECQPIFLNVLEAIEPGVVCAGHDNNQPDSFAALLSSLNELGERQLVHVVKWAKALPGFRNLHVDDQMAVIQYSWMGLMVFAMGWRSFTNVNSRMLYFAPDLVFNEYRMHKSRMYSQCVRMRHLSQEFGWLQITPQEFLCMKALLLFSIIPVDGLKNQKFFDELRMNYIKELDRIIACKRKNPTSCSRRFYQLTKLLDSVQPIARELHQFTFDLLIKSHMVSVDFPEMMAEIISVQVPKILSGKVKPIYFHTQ
Procedure, shortened: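 CHO-K1 cells carrying an ARE-driven luciferase reporter were exposed to compounds for 24 h. Luminescence was then read after adding a D-luciferin/ATP mix, and activity was scored as a gain in signal over DMSO vehicle.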

[15] = biological target: Peroxisome proliferator-activated receptor gamma (Homo sapiens) (UniProt P37231); test: OT_PPARg_PPARgSRC1_0480: Odyssey Thera (OT) 8-hour Protein-Complementation Assay for Peroxisome Proliferator-activated Receptor Gamma / SRC-1 Co-activator (AID 2283387);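 also: nuclear to cytoplasmic split Venus YFP fluorescence ratio reporting PPARg SRC-1 interaction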
Chain of Peroxisome proliferator-activated receptor gamma (Homo sapiens) (P37231 whole entry, looked up, the tested form may be a part): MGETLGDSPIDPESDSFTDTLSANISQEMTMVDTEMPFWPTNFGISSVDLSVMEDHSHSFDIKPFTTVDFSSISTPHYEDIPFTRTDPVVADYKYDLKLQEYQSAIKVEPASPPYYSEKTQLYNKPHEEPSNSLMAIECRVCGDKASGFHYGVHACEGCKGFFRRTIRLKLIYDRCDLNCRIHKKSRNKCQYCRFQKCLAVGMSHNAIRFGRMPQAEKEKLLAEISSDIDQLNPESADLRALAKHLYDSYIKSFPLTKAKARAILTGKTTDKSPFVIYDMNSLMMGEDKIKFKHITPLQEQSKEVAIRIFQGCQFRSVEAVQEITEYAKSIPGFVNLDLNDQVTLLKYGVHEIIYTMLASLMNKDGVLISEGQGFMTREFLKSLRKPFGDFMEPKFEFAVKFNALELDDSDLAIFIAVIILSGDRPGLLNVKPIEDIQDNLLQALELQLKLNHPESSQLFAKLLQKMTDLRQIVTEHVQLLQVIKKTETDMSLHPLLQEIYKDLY
Procedure, shortened: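 Protein-fragment complementation in HEK293T: Venus YFP halves (residues 1-158, 159-239, mutated to IFP1/IFP2) fused to PPARg/SRC-1. 8 h exposure; N/C ratio at 488 nm; DMSO negative control.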

[16] = biological target: Peroxisome proliferator-activated receptor gamma (Homo sapiens) (UniProt P37231); test: OT_PPARg_PPARgSRC1_1440: Odyssey Thera (OT) 24-hour Protein-Complementation Assay for Peroxisome Proliferator-activated Receptor Gamma/ SRC-1 Co-activator (AID 2283388);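 also: nuclear to cytoplasmic ratio of reconstituted Venus YFP fluorescence in fixed imaged cells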
Procedure, shortened: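 Readout: nuclear-to-cytoplasmic 488 nm fluorescence ratio, ≥350 cells per image, 8 images per well, after 24 h compound exposure of HEK293T expressing PPARg/SRC-1 split-YFP fusions. Activity fitted in positive direction against DMSO.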

[17] = biological target: human Norepinephrine Transporter (NET), SLC6A2 (gene 6530) (UniProt P23975); test: NVS_TR_hNET: NovaScreen (NVS) Transporter Assay for human Norepinephrine Transporter (NET) (AID 2283377);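 as to AC50: displacement of radioligand from human NET seen as loss of scintillation signal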
Chain of human Norepinephrine Transporter (NET), SLC6A2 (gene 6530) (P23975 whole entry, looked up): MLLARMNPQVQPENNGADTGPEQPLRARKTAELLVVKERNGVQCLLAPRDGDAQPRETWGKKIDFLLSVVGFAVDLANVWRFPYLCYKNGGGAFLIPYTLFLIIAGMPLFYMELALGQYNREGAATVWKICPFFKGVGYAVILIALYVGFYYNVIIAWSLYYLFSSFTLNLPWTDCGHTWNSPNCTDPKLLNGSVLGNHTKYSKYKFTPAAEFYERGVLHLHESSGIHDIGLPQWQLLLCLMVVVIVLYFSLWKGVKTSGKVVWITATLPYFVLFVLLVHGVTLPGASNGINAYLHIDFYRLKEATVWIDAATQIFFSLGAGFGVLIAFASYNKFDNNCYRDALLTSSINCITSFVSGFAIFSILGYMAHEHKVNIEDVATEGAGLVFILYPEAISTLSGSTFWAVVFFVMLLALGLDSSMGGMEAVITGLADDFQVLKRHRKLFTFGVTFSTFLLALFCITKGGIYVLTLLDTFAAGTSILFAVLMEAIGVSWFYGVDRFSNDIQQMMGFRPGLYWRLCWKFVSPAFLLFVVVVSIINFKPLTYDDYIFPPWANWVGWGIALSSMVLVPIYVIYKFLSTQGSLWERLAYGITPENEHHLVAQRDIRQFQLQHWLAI
Procedure, shortened: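 Cell-free radioligand binding using CHO-derived membrane protein expressing human NET, read by filter scintillation counting 1 h after dosing; loss of signal vs DMSO. Initial duplicate screen at 25 uM, actives retested in concentration series.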

[18] = CEETOX_H295R_ANDR: CeeTox H295R High-throughput Steroidogenesis Assay for Androstenedione (ANDR) (AID 2283436; active = hit-call score of the fitted dose curve at least 0.9, where 1 is the maximum; inactive = score below 0.9); details: actives raise or lower the signal
Procedure, shortened: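 H295R cells, following OECD 456 with minor changes, exposed to chemicals for 48 h. Androstenedione in the medium was quantified by HPLC-MS/MS after MTBE extraction. Fitting was bidirectional versus DMSO; chemicals were diluted until MTT viability was ≥70%.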

Measured: AC50

CCOC(=O)c1ccc(O)cc1
inactive: [1] | [2] | [3] | [4] | [5] | [6] | [7] | [8] | [9] | [11] | [13]
active: [3] 28.6 µM and 25.9 µM and 32.9 µM | [10] 85.1 µM | [12] 31 µM

CCCOC(=O)c1ccc(C(=O)OCCC)nc1
inactive: [14] | [3] | [4] | [5] | [6] | [9] | [15] | [16]
active: [7] 13.2 µM

O=C(O)C1(C(=O)Nc2ccc(Cl)cc2Cl)CC1
active: [9] 50 µM
inactive: [14] | [3] | [4] | [5] | [6] | [7] | [15] | [16]

CCSC(=O)N(CC(C)C)CC(C)C
inactive: [14] | [3] | [4] | [5] | [9] | [15] | [16]

c1ccc(Nc2ccccc2)cc1
inactive: [3] | [9] | [15] | [16] | [11] | [12]
active: [17] 3.18 µM | [8] 50 µM

N[C@@H](Cc1cc(I)c(Oc2ccc(O)c(I)c2)c(I)c1)C(=O)O
inactive: [2] | [4] | [5] | [15] | [16]
active: [2] 1.65 µM and 20 µM and 4.66 µM

O=C(c1ccccc1)C1CCCCC1
inactive: [2] | [14] | [4] | [5] | [6] | [7] | [8] | [9] | [15] | [16]
active: [14] 527 nM

O=C(c1ccc(O)cc1O)c1ccc(O)cc1O
inactive: [2] | [14] | [6] | [8] | [9] | [15] | [16]
active: [2] 470 nM and 647 nM and 1.69 µM | [14] 722 nM and 29.3 µM | [3] 2.09 µM and 2.02 µM and 2.21 µM | [4] 2.11 µM and 2.15 µM and 2.89 µM | [5] 2.24 µM and 2.25 µM and 2.67 µM | [7] 50 µM and 28 µM

CCCN(CCC)C(=O)SCC
not listed: [1] | [2] | [6] | [7] | [17]
inactive: all other assays above

Cc1nn(C)c(Oc2ccccc2)c1C=NOCc1ccc(C(=O)OC(C)(C)C)cc1
inactive: [14] | [3] | [4] | [5] | [8] | [9] | [15] | [16]
active: [6] 7.14 µM | [7] 9.92 µM | [8] 11.3 µM | [9] 15.7 µM

S=C(S)NCCNC(=S)S.[Mn+2].[S-]C([S-])=NCCN=C([S-])[S-].[Zn+2]
active: [17] 0.269 µM | [9] 40.2 µM [middle of 4 runs]
inactive: [17] | [3] | [8] | [9] | [15] | [16] | [10] | [11] | [12] | [13]

CCCCOCCOCCOCc1cc2c(cc1CCC)OCO2
inactive: [14] | [3] | [7] | [8] | [9] | [15] | [16] | [12] | [18]
active: [6] 33.1 µM | [11] 5 µM
